Source: PubChem BioAssay
Sampled rows, rich in hits. Any-hit rate of the full collection: about 7.8%.
HCV inh = blocks hepatitis C virus | 3.4% of 340,000 active | AID 651820 | Huh7.5.1 HCVcc-Cre infection, luciferase reporter, 44 h | Potency, µM (titrated, usually from 41.8 µM), without a hit: top-dose activity change, negative = inhibition, usual class: inhibitors; active = well fitted inhibition curve with a large enough effect; inconclusive = small, poorly fitted or top-dose-only effect, or another doubt; inactive = no such curve, though single readings can be large or run the other way; also: potency is read from the fitted curve at half-maximal effect
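Seed cells (1,000/well) for 4 h; treat with compound and infect with HCVcc-Cre, moi about 0.5. Incubate 44 h, then detect luciferase activity.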
HCMV inh = human cytomegalovirus inhibition | 4.5% of 410,000 active | activity change, negative = inhibition, % at 57.5 µM | HFF cells, HCMV-luciferase reporter, 72 h; hits give low values; in the data active = activity change below about -60%; inconclusive = no clear call, values can overlap the other calls; inactive = above about -39%
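Human foreskin fibroblasts infected with luciferase-reporter HCMV at MOI 1 PFU/cell, compounds at two doses. Luciferase measured 72 h post infection; normalized to buffer-only basal and Salinomycin (10uM) controls.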
Marburg entry inh = Marburg virus entry inhibition; Marburg virus pseudotyped entry inhibition, cell reporter; Potency, µM (series often up to 37.8 µM), without a hit: top-dose activity change, negative = inhibition, usual class: inhibitors; 1.8% of 300,000 active; AID 540276; calls by dose curve; tested in HEK293 cells; also: potency is read from the fitted curve at half-maximal effect
LASV entry inh = Lassa virus entry inhibition; Lassa virus pseudotype entry inhibition, cell reporter; Potency, µM (titrated, usually from 37.9 µM), for inactives: at the highest dose activity change, negative = inhibition, hits mostly inhibitors; 1.2% of 300,000 active; calls by dose curve; tested in HEK293 cells; also: potency is read from the fitted curve at half-maximal effect; nearly all actives have a fitted effect of over 50% in size
VACV Venus inh = vaccinia inhibition (Venus reporter). Vaccinia virus Venus reporter expression, fluorescence. Potency, µM (highest dose often 36.5 µM), for the others: at the highest dose activity change, negative = inhibition, actives largely listed as inhibitors. 0.46% of 330,000 active. AID 720580; calls by dose curve; tested in A549 cells; also: potency is read from the fitted curve at half-maximal effect; nearly all actives have a fitted effect of over 30% in size
VACV mCherry inh = vaccinia inhibition (mCherry reporter) | Vaccinia virus mCherry reporter infection, fluorescence | Potency, µM (titrated, usually from 36.5 µM), without a hit: at the top dose activity change, negative = inhibition, hits mostly inhibitors | 0.63% of 310,000 active; calls by dose curve; tested in A549 cells; also: potency is read from the fitted curve at half-maximal effect; nearly all actives have a fitted effect of over 35% in size
* marks the source's active call; other numbers are inactive results; i = inactive; ? = inconclusive; . = no result given; [ ] = remark or other dose. % is scaled to controls: 0 for no effect and ±100 for the full control effect.

SMILES | HCV inh | HCMV inh | Marburg entry inh | LASV entry inh | VACV Venus inh | VACV mCherry inh
O=C(/C=C/NNC(=O)c1ccccc1)c1ccc(Br)cc1 | 2.2µM* | 39 | ? | ? | 1% | -15%
Cc1ccc2c(CNC3CCCCC3)c(C(=O)O)n(Cc3ccc(F)cc3)c2c1 | . | 1 | . | 5%[46.1 µM] | 2% | -6%
N=C(N)SCc1ccc(Cl)cc1Cl | 11µM* | -34 | ? | ? | -20% | -10%
Cc1ccc(/C=N/Nc2nc3ccccc3s2)o1 | -2% | -15 | ? | 3.2µM* | -24% | -27%
O=C(COC(=O)Cc1ccccc1)Nc1ncc(Cl)cc1Cl | 1% | ? | 0%[46.1 µM] | 6% | -19% | .
Cc1ccsc1-c1nc(CSCC(=O)N2CCN(c3ccccc3)CC2)c(C)o1 | ? | 6 | 0% | . | -19% | ?
CCOc1ccc(CN(C)C(=O)[C@H](Cc2ccccc2)NC(=O)OCc2ccccc2)cc1OC | ? | -13 | 4.5µM* | 8.9µM* | -27% | ?
CCc1ccc2nc(N(CCCN(C)C)C(=O)c3ccc(S(=O)(=O)N(C)C4CCCCC4)cc3)sc2c1 | -27% | -86* | ? | ? | 62% | ?
Oc1ccc2c(c1)[C@H]1CCC[C@]1(N1CCOCC1)O2 | . | . | 22% | . | . | .
CCOC(=O)c1c(C)[nH]c(C)c1S(=O)(=O)N1CCC(C(=O)N2CCN(c3cccc(C)c3)C(C)C2)CC1 (configuration not stated) | . | -95* | . | -25%[46.1 µM] | ? | ?
Cc1cccc(OCC(=O)Nc2ccc3c(c2)OCO3)c1C | ? | 3 | 1%[46.1 µM] | 7% | -1% | -11%
COC(=O)c1ccccc1NC(=O)C1CCN(S(=O)(=O)c2cc(C)ccc2OC)CC1 | -7% | ? | ? | -16% | -29% | .
Cc1ccc2ncc3c(-c4ccccc4)nn(CC(=O)NC4CCCCC4)c3c2c1 | . | 10 | . | 2%[46.1 µM] | -2% | -8%
CCc1nc(CN2CCCC(C(=O)c3ccc4c5c(cccc35)CC4)C2)c(C)[nH]1 (configuration not stated) | 10µM* | ? | ? | -29% | -13% | -22%
NC(=O)c1ccc[n+](CC(=O)c2ccccc2)c1 | 0.56µM* | -6 | ? | 10%[46.1 µM] | -8% | ?
CN(Cc1ccc(Cl)c(Cl)c1)C(C(=O)NCc1ccccc1)c1ccc(C(F)(F)F)cc1 (configuration not stated) | . | ? | . | . | ? | 11µM*
CN(C)c1ccc(/C=N/n2c(C3CCCCC3)n[nH]c2=S)cc1 | 10% | -11 | 2.2µM* | ? | -26% | -4%
Cc1cccc(CSc2cccc3cccnc23)c1 | 19% | -108* | ? | 1% | ? | ?
CCN(CC(=O)N1CCC(C)CC1)S(=O)(=O)c1ccc(C)cc1 | 20% | 8 | 3% | -1% | -14% | i
CN1CCN(C(=O)c2ccc3c(=O)n(Cc4ccco4)c(=S)[nH]c3c2)CC1 | -15% | -4 | 0% | -15% | . | .
Cc1cnc(-n2ncc(C(=O)NCc3ccncc3)c2C2CC2)nc1-c1cccs1 | . | . | . | . | -28% | ?
CCCCC/C=C\C/C=C\C/C=C\C/C=C\CCCC(=O)O[C@H](COCCCCCCCCCCCCCCCC)COP(=O)([O-])OCC[N+](C)(C)C | . | . | . | . | -14%[3.33 µM] | i[3.33 µM]
Cc1nc(N)sc1C(=O)N/N=C/c1ccccc1[N+](=O)[O-] | . | 83 | . | . | . | .
O=C1CC[C@@H](S(=O)(=O)c2ccccc2)[C@H](c2ccccc2)N1Cc1ccccc1 | . | -15 | . | . | . | .
COC(=O)c1cn([C@@H]2C[C@@H](C(=O)Nc3cccc(SC)c3)N(C3CCCCCC3)C2)nn1 | . | . | . | . | -4% | -4%
Cc1noc(-c2ccc(N3CCCCC3)c([N+](=O)[O-])c2)n1 | . | 60 | ? | -3%[46.1 µM] | 0% | -10%
COc1ccc(C2NC(=S)NC(C)=C2C(=O)Nc2ccccn2)cc1 (configuration not stated) | 0% | 74 | . | . | . | .
CCc1ccc(N2C(=O)CSC23C(=O)N(Cc2cccc(OC)c2)c2ccccc23)cc1 (configuration not stated) | . | -12 | . | -1%[46.1 µM] | -4% | -13%
O=C1OC(Nc2ccc(F)c([N+](=O)[O-])c2)c2ccccc21 (configuration not stated) | 6% | 60 | ? | ? | -4% | i
COc1ccc(Cl)cc1NC(=O)CSc1nc(=O)n(CCN(C)C)c2c1CCCC2 | 11µM* | -8 | ? | ? | ? | -13%
